# Assay outcomes deposited in PubChem by NMMLSC.
# BoNT A protease = blocks Botulinum neurotoxin A light chain protease | multiplex microsphere protease substrate cleavage, flow cytometry | inhibition, % at 10 µM | hit rate 0.17% among 360,000 | AID 588499; further: plate controls were buffer without enzyme for full effect and enzyme alone for no effect
# BoNT F protease = inhibitors of Botulinum neurotoxin F light chain protease; hit rate 0.22% among 360,000; Multiplex microsphere protease cleavage assay, flow cytometry; inhibition, % at 10 µM; AID 588497; in the data active means inhibition above about 35%, passing the limit was not always enough; inconclusive means no clear call, values can overlap the other calls; further: plate controls were buffer without enzyme for full effect and enzyme alone for no effect
# Anthrax LF prot = blocks Bacillus anthracis lethal factor protease | AID 588501 | hit rate 0.12% among 360,000 | multiplex microsphere protease cleavage assay, LF | P15917 | inhibition, % at 10 µM; further: plate controls were buffer without enzyme for full effect and enzyme alone for no effect
# Target sequence (P15917 whole entry, looked up): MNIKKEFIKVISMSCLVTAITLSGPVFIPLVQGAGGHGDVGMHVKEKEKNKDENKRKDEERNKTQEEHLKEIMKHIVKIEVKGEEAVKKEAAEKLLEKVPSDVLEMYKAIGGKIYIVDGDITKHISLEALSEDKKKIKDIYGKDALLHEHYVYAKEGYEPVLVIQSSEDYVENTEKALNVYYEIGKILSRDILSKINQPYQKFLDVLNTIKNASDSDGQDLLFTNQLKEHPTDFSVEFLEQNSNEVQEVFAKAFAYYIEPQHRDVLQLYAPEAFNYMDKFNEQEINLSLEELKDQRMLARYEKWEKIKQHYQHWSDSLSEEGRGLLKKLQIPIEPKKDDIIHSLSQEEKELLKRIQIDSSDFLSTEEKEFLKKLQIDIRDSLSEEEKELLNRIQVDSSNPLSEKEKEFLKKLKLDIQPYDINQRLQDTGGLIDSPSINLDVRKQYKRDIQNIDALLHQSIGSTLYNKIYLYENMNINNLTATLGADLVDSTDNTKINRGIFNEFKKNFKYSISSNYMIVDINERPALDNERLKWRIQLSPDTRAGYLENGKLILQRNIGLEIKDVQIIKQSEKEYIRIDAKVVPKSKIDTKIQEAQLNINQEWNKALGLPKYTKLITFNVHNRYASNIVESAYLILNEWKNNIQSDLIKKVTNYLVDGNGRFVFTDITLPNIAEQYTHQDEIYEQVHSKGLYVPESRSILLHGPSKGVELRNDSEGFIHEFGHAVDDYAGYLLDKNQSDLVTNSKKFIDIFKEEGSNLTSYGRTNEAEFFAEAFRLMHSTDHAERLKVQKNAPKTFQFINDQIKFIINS
# Autofluor counter = counter-screen for toxin protease inhibitors: compound fluorescence | compound autofluorescence counterscreen, microsphere flow cytometry; hits give high values | fluorescence intensity (no concentration beside the values) | hit rate 3.1% among 360,000; in the data active means fluorescence intensity above about 16000; inconclusive means no clear call, values can overlap the other calls
# The depositor's hits bear a star; ? = inconclusive. This is a sample that favours compounds with a hit; in the whole collection about 3.5% have one here. Unless noted, no stated cut-off is given here; in the data, active means inhibition above about 30%; inconclusive means no clear call, values can overlap the other calls; inactive means below that.
SMILES,BoNT A protease,BoNT F protease,Anthrax LF prot,Autofluor counter
Nc1nncn1C(=O)c1c(Cl)cccc1Cl,5,3,1,17890*
Cc1nc(N)[nH]c(=O)c1CCC(=O)OCC(C)C,-2,-3,-2,23221*
CC(C)OC(=O)c1cc2ccccc2[nH]1,-5,-4,3,21156*
CCC(=O)Nc1cc(Cl)ccc1C(=O)O,?,2,2,19235*
CSc1nc(C)cc(OCCO)n1,0,-19,0,4964
COc1cccc(CN(C(=O)COc2ccc(Cl)cc2)C2CCS(=O)(=O)C2)c1 (stereo not drawn),0,-2,-1,6179
NS(=O)(=O)c1ccc(CCNC(=O)c2cccnc2)cc1,-2,-5,-4,20577*
O=C(CCc1nc2ccccc2c(=O)[nH]1)NNC(=O)COc1cccc(F)c1,1,1,-4,8753
Cc1cc2c(c(=O)n1CCc1ccccc1)C(c1ccco1)C(C#N)=C(N)O2 (stereo not drawn),-1,-2,-1,23680*
Clc1ccccc1Cn1nnc2c(N3CCCC3)ncnc21,-1,-2,-2,23668*
Cc1nnc(NC(=O)c2ccc(F)c(S(=O)(=O)N3CCCCC3)c2)s1,3,-1,4,5503
CCCCN1C(=O)C(C2c3ccccc3C(=O)N2Cc2ccccc2)C(=O)NC1=S (stereo not drawn),1,4,-1,21741*
O=C(N/C(=C/c1ccc(F)cc1)C(=O)N1CCOCC1)c1ccccc1,?,?,?,30895*
CNC(=O)CSc1nnc(NC(=O)C2CC(=O)N(c3ccccc3OC)C2)s1 (stereo not drawn),0,1,-5,5990
CCOc1cc(N2CCOCC2)c(OCC)cc1NC(=O)COC(=O)c1cc2ccccc2cc1O,0,-2,0,2443
COc1ccc(NC(=O)c2c(OC)cccc2OC)c(OC)c1,15,-16,-19,16438*
C=CCN(c1ccc(C(=O)NC(C)C)cc1)S(C)(=O)=O,0,-2,-5,23751*
CC1CN(C(=O)c2cc(S(=O)(=O)N3CCCCC3)ccc2Cl)CC(C)O1 (stereo not drawn),0,5,-2,3572
O=C(CSc1nnc2scc(-c3ccccc3)n12)Nc1nsc(-c2ccc(Cl)cc2)n1,0,-5,0,2910
C=CCn1cnc2c(c1=O)c1nc3ccccc3nc1n2/N=C/c1ccccn1,-2,-3,-1,20073*
CCOC(=O)c1cnc(-n2nc(C)cc2C)nc1NCc1ccccc1,3,-3,5,?
COc1ccc(CN(Cc2cc3cc(OC)c(OC)cc3[nH]c2=O)C(=O)NC2CCCCC2)cc1,-1,-1,-5,22119*
Nc1cc(N)nc(SCC(=O)NCC2CCCO2)n1 (stereo not drawn),?,-1,-1,20538*
CCN(c1cccc(C)c1)S(=O)(=O)c1ccc2[nH]c(=O)c(=O)[nH]c2c1,-2,-4,-1,21312*
Cc1ccccc1OC(=O)C1C(c2ccccc2)C(C(=O)O)C1c1ccccc1 (stereo not drawn),6,12,3,20251*
SMILES,BoNT A protease,BoNT F protease,Anthrax LF prot,Autofluor counter
Cc1ccc(S(=O)(=O)N2CCN(C(=O)CN3CCOCC3)C2C(C)C)cc1 (stereo not drawn),2,0,2,22471*
CCc1c(C)nc2ncnn2c1Nc1ccc(C)cc1,-2,-38,-2,3741
CCN(CC)S(=O)(=O)c1ccc2oc(C(=O)Nc3ccc(OC)cc3OC)c(C)c2c1,-3,-6,-2,24222*
Cc1oc(-c2ccccc2Cl)nc1CSCC(=O)NC1CCCC1,0,-2,-3,3784
CCOc1ccc(S(=O)(=O)N2CCC(C(=O)NCCc3ccccc3)CC2)cc1,-4,-18,2,3946
Clc1ccc2nc(SCc3nnc(-c4ccccc4)o3)[nH]c2c1,?,-4,1,23021*
Cc1cccc(NC(=O)c2nc[nH]c2C(=O)NC2CCN(C(=O)OC(C)(C)C)CC2)c1,0,3,-6,3808
Cc1ccc(-c2nc(S(=O)(=O)c3ccc(C)cc3)c(SCC(N)=O)o2)cc1,-34,-66,-5,16360*
CC(=O)Nc1cc(-c2cccc(F)c2)cn2c(-c3ccccc3)cnc12,0,0,-2,4087
Cc1cccc(NS(=O)(=O)c2ccc(C)c(C(=O)NC3CCN(Cc4ccccc4)CC3)c2)c1,9,18,3,30942*
N/C(=N\OC(=O)c1ccc2c(c1)OCO2)c1ccncc1,0,-1,0,4738
O=C(Nc1ccc(N2CCN(C(=O)c3cccs3)CC2)c(Cl)c1)c1ccco1,-3,-7,-3,16928*
CN(C)c1ccnc(Oc2ccccc2)c1C#N,1,-1,1,10130
CN1/C(=C/C(=O)c2cccs2)Sc2ccccc21,1,-1,6,20294*
COc1cc(CC(=O)Nc2nccs2)cc(OC)c1OC,?,-4,-3,22884*
O=C(Nc1ccsc1C(=O)O)c1ccccc1,0,2,4,3038
O=[N+]([O-])c1cc(Br)c(O)c(/C=N/Nc2nnnn2-c2cccc3ccccc23)c1,0,-1,-3,22718*
COCC(=O)Nc1sc2c(c1C(=O)OC)C(C(=O)OC)CC2 (stereo not drawn),-1,-5,-2,20588*
Cn1c(SCC(=O)c2ccccc2)nnc1-c1ccncc1,-2,-1,-2,4660
CCOC(=O)N1CCN(C(=O)/C(=C/c2ccccc2OC)NC(=O)c2ccccc2)CC1,?,-2,-3,16214*
CC(C)(C)S(=O)(=O)c1cnc(N2CCCCC2)nc1N,0,-3,4,5940
O=C(C1CCN(S(=O)(=O)N2CCOCC2)CC1)N1CCC2(CC1)OCCO2,2,5,-2,22049*
Cc1ccc(CSc2ncn(-c3ccccc3)n2)cc1,?,-8,-5,24543*
COc1ccc(C(=O)CC(=O)Nc2ccc([N+](=O)[O-])cc2)cc1,-1,-19,9,3498
O=S(=O)(Nc1cccc(S(=O)(=O)N2CCCC2)c1)c1cccc(Br)c1,2,-2,13,?
Cc1cc(C)cc(CC2CC(=O)N(c3cc(C)on3)C2=O)c1 (stereo not drawn),0,0,1,19958*
Cn1nc(C(C)(C)C)cc1C(=O)Nc1nc2c(s1)C(=O)CC(C)(C)C2,0,2,1,22625*
O=C(Nc1ccc(F)cc1)NC1CCN(Cc2nnnn2Cc2ccco2)CC1,?,0,-2,22240*
CCOc1ccccc1C(=O)Nc1ccccc1C(N)=O,?,2,-4,23043*
CN(CC(=O)Nc1ccccc1Cl)C(=O)c1cccc(S(=O)(=O)N2CCN(Cc3ccccc3)CC2)c1,13,14,6,3463
